Compounds with a hit are over-represented: about 2.2% of the library has one in this group of screens.
BaF3 parental = parental Ba/F3 cell viability inhibition, counter-screen for JAK2V617F inhibitor project, murine pro-B, CellTiter-Glo luminescence; CellTiter-Glo ATP luminescence; AID 1486, 2009; 1.1% of 220,000 active; inhibition, % at 5.6 µM;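 active = inhibition above a per-campaign cutoff, the mean inhibition of all tested compounds plus 3 SD, cut at about 27% in these data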;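 note: 0% = DMSO wells and 100% = JAK Inhibitor I control wells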
aSyn UTR inh = MLPCN primary screen, SNCA 5' untranslated region. 0.82% of 300,000 active. alpha-synuclein 5'UTR reporter, inhibitor activity. inhibition, % (tested at 7.5 µM); in the data active = inhibition above about 60%;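 note: H4 neuroglioblastoma cells stably carrying SNCA 5'UTR luciferase fusion; 0% = DMSO wells and 100% = positive control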
KLF5 inhibitor = KLF5 expression inhibitors, primary screen, DLD-1 cells, luminescence; DLD-1 KLF5 promoter-luciferase reporter; inhibition, % at 5 µM; 0.23% of 290,000 active; AID 1700, 2009;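 active = inhibition above a per-plate limit of that plate's mean compound inhibition plus 3 SD, cut at about 60% in these data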;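 note: 0% = DMSO wells and 100% = LY294002 at 200 µM; higher means less KLF5 promoter-driven luciferase light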
IEC-6 tox-1 = cytotoxicity in IEC-6 intestinal epithelial cells, primary screen, cytotoxicity control for KLF5 inhibitor project, cell-based, luminescence; 0.78% of 290,000 active; inhibition, % at 5 µM; IEC-6 cytotoxicity, luminescence viability;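 note: 0% = plate median of test compound wells and 100% = cytotoxic reference compound wells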
APP 5UTR inh = inhibitors of APP translation via 5'UTR reporter, primary screen, APP 5'UTR luciferase, SH-SY5Y cells | SH-SY5Y APP 5'UTR-luciferase reporter, luminescence | inhibition, % at 2 µM | 0.82% of 190,000 active | AID 1285, 2008;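 active = inhibition above a set limit, derived from the sample mean plus 3 SD, cut at about 45% in these data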
Ba/F3 V617F tox = reduced viability of JAK2V617F-dependent Ba/F3 cells, primary screen, JAK2V617F inhibitor project, cell-based, Ba/F3 EpoR-JAK2V617F, luminescence; inhibition, % at 5.6 µM; 1.1% of 220,000 active; ATP luminescence; AID 1446, 2008;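 active = inhibition above the campaign mean plus 3 SD over all tested compounds, cut at about 24% in these data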;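 note: cytokine-independent growth of Ba/F3 cells driven by EpoR plus mutant JAK2; 0% = DMSO-treated cells and 100% = JAK inhibitor I control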
KLF5 confirm = KLF5 expression inhibitors, confirmation, DLD-1 cells, luminescence | DLD-1 KLF5 promoter firefly luciferase reporter | AID 1834, 2009 | shares compounds with KLF5 inhibitor | inhibition, % at 4 µM | 79% of 610 active;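 active = inhibition above a set limit taken from the earlier primary screen, cut at about 63% in these data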;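 note: 0% = DMSO wells and 100% = LY294002 at 200 µM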
IEC-6 tox-2 = cytotoxicity in rat IEC-6 cells, cytotoxicity control for KLF5 inhibitor project, cell-based, luminescence, triplicate; shares compounds with KLF5 inhibitor; IEC-6 rat intestinal cells, viability luminescence; inhibition, % at 4 µM; 56% of 610 active; AID 1905, 2009; in the data active = inhibition above about 23%;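 note: cells exposed to compounds for 48 hours before viability read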
IEC-6 tox confirm = cytotoxic compounds in IEC-6 epithelial cells, confirmation, cytotoxicity control, cell-based, luminescence. shares compounds with IEC-6 tox-1. IEC-6 rat intestinal epithelial viability. inhibition, % at 5 µM. 63% of 1,900 active. AID 1907, 2009;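 note: 0% = vehicle and 100% = reference cytotoxic drug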
The depositor's hits bear a star; nt = no result given. Cut-off read from the data, not from the text of the source, unless noted: active = inhibition above about 22%; inactive = the rest.

SMILES	BaF3 parental	aSyn UTR inh	KLF5 inhibitor	IEC-6 tox-1	APP 5UTR inh	Ba/F3 V617F tox	IEC-6 tox confirm	others
Cc1ccc(-n2c(O)c(C=Nc3ccccc3N)c(=O)[nH]c2=O)cc1C	4	-16	-51	4	-135	1	nt
CCCCCC(=O)N[C@@H](c1ccccc1)[C@@H](O)C(=O)O[C@H]1C[C@@]2(O)[C@@H](OC(=O)c3ccccc3)C3[C@](C)(C(=O)[C@H](O)C(=C1C)C2(C)C)[C@@H](OC1OCC(O)C(O)C1O)C[C@H]1OC[C@@]31OC(C)=O (stereo not given in full)	nt	7	17	68*	nt	nt	54*
COC(=O)C[C@]1(C(=O)OC)CN(C#N)N(c2ccc(Cl)cc2)C12c1ccccc1-c1ccccc12	97*	96*	37	101*	96*	98*	93*
Cc1nc2ccccc2c(=O)n1-c1ccc(Br)cn1	51*	-176	-31	22*	nt	25*	-2
c1ccc(-c2cc(-c3ccccc3)[n+](-c3ccccc3)c(-c3ccccc3)c2)cc1	97*	-1	39	47*	nt	99*	47*
COc1ccc2[nH]c(C)c(CCNCc3cc(OC)c(OC)c(OC)c3)c2c1	7	-3	-12	4	-2	3	nt
CC1(C(=O)O)CCCC2(C)c3cc(O)ccc3CCC12 (stereo not given)	nt	2	nt	nt	nt	nt	nt
CC1=CC(=C2C(=O)NC(=O)NC2=O)C=C(C(F)(F)F)N1Cc1ccccc1	5	20	3	2	-1	3	nt
COc1ccc(C2=CC(c3ccc(OC)c(OC)c3)c3c(c4ccccc4oc3=O)O2)cc1OC (stereo not given)	-1	-42	-2	28*	nt	0	21
C[C@@]1(CO)[C@H](O)CC[C@@]2(C)[C@H]1CC[C@H]1C[C@@H]3C[C@@]12CC[C@]3(O)CO	91*	73*	23	87*	83*	99*	80*
C=C(C)[C@@]12OC3(c4ccccc4)O[C@@H]1C1[C@@H]4O[C@]4(CO)[C@@H](O)[C@]4(O)C(=O)C(C)=C[C@H]4[C@@]1(O3)[C@H](C)[C@H]2OC(=O)/C=C/C=C/c1ccccc1 (stereo not given in full)	nt	-16	nt	nt	nt	nt	nt
COc1ccc(CNCCc2c(C)[nH]c3ccc(OC(F)(F)F)cc23)c(OC)c1	nt	90*	-12	38*	nt	nt	22*
C[C@]12CCC3[C@@H](CCC4=CC(=O)CC[C@@]43CO)C1CCC2=O (stereo not given in full)	nt	22	-21	-5	nt	nt	nt
Cc1ccc(-c2cc(-c3ccc(C)cc3)[n+](C)o2)cc1	73*	-2	-16	25*	-20	91*	23*
CC/C(=C\C=C\[C@@H]1C=C[C@@H]2CCC[C@H]2[C@@H]1C(=O)c1ccc[nH]1)[C@@H]1O[C@@H]([C@@H](C)C(=O)O)CC[C@@H]1C	31*	45	12	39*	-2	55*	33*
CCOC(=O)c1ccc(-[n+]2c(-c3ccccc3)cc(-c3ccccc3)cc2-c2ccccc2)cc1	nt	-38	nt	nt	nt	nt	nt
CN1CCN(Cc2cn(C)c3ccccc23)CC1CCO (stereo not given)	nt	15	-30	2	nt	nt	nt
Cc1ccc2[nH]c(C)c(CCNCc3cccnc3)c2c1	nt	-2	-10	7	nt	nt	nt
C=CCn1c(O)c(/C=N/N2CCCCC2)c(=O)[nH]c1=O	6	7	-28	-4	nt	0	nt
CCC(C)C(=O)N[C@@H](c1ccccc1)[C@@H](O)C(=O)O[C@H]1C[C@@]2(O)[C@@H](OC(=O)c3ccccc3)C3[C@](C)(C(=O)[C@H](OC(C)=O)C(=C1C)C2(C)C)[C@@H](O)C[C@H]1OC[C@@]31OC(C)=O (stereo not given in full)	nt	103*	56	92*	nt	nt	81*
Cc1cccc(-n2c(O)c(/C=C3/C(c4ccccc4)=Nc4ccccc43)c(=O)[nH]c2=O)c1	74*	-174	23	70*	nt	82*	58*
CN(C)C(=O)Oc1ccc2c(c1)O/C(=C\c1cccc(Cl)c1)C2=O	nt	-72	-61	1	nt	nt	nt
CN1C2CCC1/C(=C/c1ccccn1)C(=O)/C2=C\c1ccccn1	103*	nt	9	59*	95*	100*	95*
CCCCOCCCN1C(C)=CC(=C2C(=O)NC(=S)NC2=O)C=C1C	-3	15	-19	-3	nt	-2	nt
CC/C=C/CC(=O)N[C@@H](c1ccccc1)[C@@H](O)C(=O)O[C@H]1C[C@@]2(O)[C@@H](OC(=O)c3ccccc3)C3[C@](C)(C(=O)[C@H](OC(C)=O)C(=C1C)C2(C)C)[C@@H](O)C[C@H]1OC[C@@]31OC(C)=O (stereo not given in full)	nt	77*	49	92*	nt	nt	86*
SMILES	BaF3 parental	aSyn UTR inh	KLF5 inhibitor	IEC-6 tox-1	APP 5UTR inh	Ba/F3 V617F tox	IEC-6 tox confirm	others
CCOC(=O)c1cccc(-[n+]2c(-c3ccccc3)cc(-c3ccccc3)cc2-c2ccccc2)c1	nt	8	nt	nt	nt	nt	nt
CC(=O)O[C@@]12CO[C@@H]1C[C@H](OC1OCC(O)C(O)C1O)[C@@]1(C)C(=O)[C@H](O)C3=C(C)[C@@H](OC(=O)[C@H](O)[C@@H](NC(=O)c4ccccc4)c4ccccc4)C[C@@](O)([C@@H](OC(=O)c4ccccc4)C12)C3(C)C (stereo not given in full)	nt	-11	16	57*	nt	nt	46*
Cc1cccc(-n2c(O)c(/C=C/C=Nc3ccccc3)c(=O)[nH]c2=O)c1	7	6	-1	-4	13	-1	nt
C[C@H]1[C@@H](c2ccccc2)O[C@@H](c2ccccc2Br)N1C	nt	31	nt	nt	nt	nt	nt
O=C(CCn1nc(-c2ccc(Cl)cc2)ccc1=O)N1CCC2(CC1)OCCO2	12	16	-1	-8	-13	1	nt
CC(C)CC(NC(=O)CCCNC(=O)CCC(=O)OC1O[C@H]2OC3(C)CC[C@H]4[C@H](C)CCC(C1C)C24OO3)C(=O)O (stereo not given in full)	nt	-2	82*	30*	nt	nt	23*	KLF5 confirm=82*;IEC-6 tox-2=20
CN(C)CC1CCCCC1OC(=O)Cc1ccc(Cl)c([N+](=O)[O-])c1 (stereo not given)	nt	14	-2	2	nt	nt	nt
C=CCn1c(O)c(C(C)=NCc2cc(OC)cc(OC)c2)c(=O)[nH]c1=O	28*	38	-5	28*	26	45*	34*
Cc1c2ccncc2c(C)c2c1[nH]c1ccccc12	74*	114*	4	49*	67*	84*	49*
COC[C@]12CN(C)C3C4[C@H](OC)[C@H]1C3([C@@H](OC)C[C@H]2O)[C@@H]1C[C@@]2(O)[C@H](OC(=O)c3ccccc3)[C@@H]1[C@]4(OC(C)=O)[C@@H](O)[C@@H]2OC	nt	2	nt	nt	nt	nt	nt
C[C@H]1[C@H](OC(=O)CCC(=O)NCc2ccc(C(=O)O)cc2)O[C@@H]2O[C@@]3(C)CC[C@H]4[C@H](C)CC[C@@H]1C24OO3	nt	0	80*	24*	nt	nt	21	KLF5 confirm=84*;IEC-6 tox-2=26*
CC1C(OC(=O)CCC(=O)NC(C)(C)CO)O[C@H]2OC3(C)CC[C@H]4[C@H](C)CCC1C24OO3 (stereo not given in full)	nt	4	82*	33*	nt	nt	11	KLF5 confirm=85*;IEC-6 tox-2=23*
O=C(CNC(=O)OCc1ccccc1)Nc1ccc(Br)cc1C(=O)c1ccccc1Cl	9	21	-28	5	4	3	nt
COc1ccccc1N1C(=O)CC(=O)NC1=O	nt	-6	-13	-9	nt	nt	nt
O=[N+]([O-])NC1=NCCN1Cc1ccc(Cl)nc1	nt	32	-22	48*	nt	nt	4

High-throughput results deposited in PubChem BioAssay by several laboratories.
